Laboratory results from PubChem BioAssay (NCATS).
“And” between values parts separate entries of the source, which are not always exact repeats. Equal values may be shown once. Inconclusive results are not listed. The source made the active and inactive calls. The call rests on the fitted dose curve; in most records, active means well fitted inhibition curve with a large enough effect; inconclusive means small, poorly fitted or top-dose-only effect; inactive means flat fitted curve, though single readings scatter.
On the % scale 0 is the no-effect control and ±100 the full control effect; potency means the concentration at half of the fitted maximal effect.

These compounds were tested on KB-3-1 (assay: Cytotoxic Profiling of Annotated Libraries Using Quantitative High-Throughput Screening (AID 1296008; further: nearly all actives have a fitted effect of over 60% in size)). Details: Five cell lines viability, CellTiter-Glo ATP luminescence, 48-72 h; max response: active compounds read low.
Text: Cell-based phenotypic screening is a commonly used approach to discover biological pathways, novel drug targets, chemical probes and high-quality hit-to-lead molecules. Many hits identified from high-throughput screening campaign are ruled out through a series of follow-up potency, selectivity/specificity, and cytotoxicity assays. Prioritization of molecules with little or no cytotoxicity for a more in-depth downstream evaluation influence the future direction of projects, so cytotoxicity profiling of the screening libraries at early stage is essential for increasing the likelihood of candidate success. […] For the annotated library, we also examined the primary targets and mechanistic pathways regularly associated with cell death. To our knowledge, this is the first study to use high-throughput screening to profile large libraries for cytotoxicity assessment in both normal and cancer cell lines. In summary, the results generated here constitutes a valuable resource for the scientific community and provides insight on identifying cytotoxic compounds with particular mechanisms of action, and prioritizing compounds with suitable cytotoxicity profile for further evaluation.
A pintool (Kalypsys) was used to transfer 23 nL of compound solution to the 1536-well assay plates. After 48 or 72 hr incubation at 37 degree Celsius, 5% CO2 and 95% humidity, 2.5 uL of CellTiter-Glo (Promega) was dispensed into each well using a dispenser (Aspect Automation, St. Paul, MN) with solenoid valves (Lee Valves, Westbrook CT). Plates were left at room temperature for 10 min before imaging the ATP-coupled luminescence using a ViewLux microplate imager (PerkinElmer, Waltham, MA).
In the case of `NC(=O)c1cn(Cc2c(F)cccc2F)nn1`, the max response is reported as -1.38% (inactive). With `O=C(CCCN1CCC(O)(c2cccc(C(F)(F)F)c2)CC1)c1ccc(F)cc1` the max response was -16.4% (inactive). In the case of `COc1ccc(CN(CCN(C)C)c2ccccn2)cc1`, the max response is reported as -13% (inactive). For `COC(=O)[C@H]1[C@H]2C[C@@H]3c4[nH]c5cc(OC)ccc5c4CCN3C[C@H]2C[C@@H](OC(=O)c2cc(OC)c(OC)c(OC)c2)[C@@H]1OC`, the max response was 21.8% (inactive) and -5.12% (inactive). In the case of `CC(C)(C)NCC(O)c1cc(O)cc(O)c1` (stereo not given), the max response is reported as -2.33% (inactive). In the case of `CCNC(=O)N1CCN(CCCC(c2ccc(F)cc2)c2ccc(F)cc2)CC1`, the max response is reported as -7.16% (inactive). For `Cc1nc2sccn2c(=O)c1CCN1CCC(=C(c2ccc(F)cc2)c2ccc(F)cc2)CC1`, the max response was -12.7% (inactive). For `CCCN(CCC)C(=O)C(CCC(=O)O)NC(=O)c1ccccc1` (stereo not given), the max response was 20.1% (inactive). `CCn1cc(C(=O)O)c(=O)c2cc3c(cc21)OCO3` was tested, and the max response was -12.7% (inactive). With `CC(=O)OC(C)C[N+](C)(C)C` (stereo not given) the max response was 6% (inactive). With `O=C(O)CN(CCOCCOCCN(CC(=O)O)CC(=O)O)CC(=O)O` the max response was 5.76% (inactive). `Cc1scc2c1N(C(=O)CN1CCN(C)CC1)c1ccccc1NC2=O` was tested, and the max response was 6.97% (inactive). With `CN(C)CC/C=C1\c2ccccc2COc2ccccc21` the max response was 4.58% (inactive). For `CN(C(=O)CCCOc1ccc2[nH]c(=O)ccc2c1)C1CCCCC1`, the max response was -8.72% (inactive). With `COCCOC(=O)C1=C(C)NC(C)=C(C(=O)OC(C)C)C1c1cccc([N+](=O)[O-])c1` (stereo not given) the max response was 2.4% (inactive). `C[C@@H](O)[C@H]1C(=O)N2C(C(=O)O)=C(SCCN=CN)C[C@H]12` was tested, and the max response was -8.98% (inactive). With `CN=C(NC#N)NCCSCc1nc[nH]c1C` the max response was -9.62% (inactive). In the case of `CCCN(CCC)CCc1cccc2c1CC(=O)N2`, the max response is reported as -0.569% (inactive). With `CCCCOCCOCCOCc1cc2c(cc1CCC)OCO2` the max response was -1.58% (inactive) and -16.8% (inactive). For `CCN1CCc2nc(N)oc2CC1`, the max response was 2.16% (inactive). In the case of `COC(=O)C1=C(C)NC(C)=C(C(=O)OCCN(C)Cc2ccccc2)C1c1cccc([N+](=O)[O-])c1` (stereo not given), the max response is reported as -10.4% (inactive). With `N[C@@H](COP(=O)(O)O)C(=O)O` the max response was -0.563% (inactive). `CN1C[C@H](C(=O)N[C@]2(C)O[C@@]3(O)[C@@H]4CCCN4C(=O)[C@H](Cc4ccccc4)N3C2=O)C[C@@H]2c3cccc4[nH]cc(c34)C[C@H]21` was tested, and the max response was 0.239% (inactive). With `CCO/C([O-])=N/c1c[n+](N2CCOCC2)no1` the max response was -5.15% (inactive). `NC/C=C/C(=O)O` was tested, and the max response was 3.52% (inactive). With `NC(=O)c1ncn([C@@H]2O[C@H](CO)[C@@H](O)[C@H]2O)c1O` the max response was 8.08% (inactive). In the case of `c1ccc2c(c1)CCCC2C1=NCCN1` (stereo not given), the max response is reported as 10.6% (inactive). In the case of `CCOC(=O)c1cnc2c(cnn2CC)c1NN=C(C)C`, the max response is reported as 7.56% (inactive). In the case of `NCCCNCCSP(=O)(O)O`, the max response is reported as -4.63% (inactive). `NC(Cc1ccc(Cl)cc1)C(=O)O` (stereo not given) was tested, and the max response was -13.5% (inactive). For `CC(=O)[C@]1(O)Cc2c(O)c3c(c(O)c2[C@@H](O[C@H]2C[C@H](N)[C@H](O)[C@H](C)O2)C1)C(=O)c1ccccc1C3=O`, the Potency was 4.61 µM (active). In the case of `Cc1nc2ccccn2c(=O)c1CCN1CCC(C(=O)c2ccc(F)cc2)CC1`, the max response is reported as -5.16% (inactive). `CC(C)(C)c1ccc(C(=O)CCCN2CCC(OC(c3ccccc3)c3ccccc3)CC2)cc1` was tested, and the max response was -0.417% (inactive). `FC(F)(F)c1ccccc1-n1ccnc1` was tested, and the max response was 22% (inactive). With `CCN1CCC[C@H]1CNC(=O)c1c(O)c(Cl)cc(Cl)c1OC` the max response was -13.7% (inactive). In the case of `COc1ccc(CCN(C)CCCC(C#N)(c2cc(OC)c(OC)c(OC)c2)C(C)C)cc1OC` (stereo not given), the max response is reported as -0.362% (inactive). In the case of `CCCCNc1ccc(C(=O)OCCN(C)C)cc1`, the max response is reported as 0.24% (inactive). In the case of `Cc1ccc(/C(=C\CN2CCCC2)c2ccccn2)cc1`, the max response is reported as 18.1% (inactive). With `C[C@]12CCC(=O)C=C1CC[C@@H]1[C@@H]2CC[C@@]2(C)[C@H]1CC[C@]2(O)C(=O)CO` the max response was -11.6% (inactive). In the case of `CNCCCN1c2ccccc2CCc2ccccc21`, the max response is reported as -3.48% (inactive).
